Measured values reported in PubChem BioAssay AID1159580 (chemical genetic matrix, 2015).
About 2,000 (36%) of roughly 5,500 compounds were called active. Roughly 18% stayed inconclusive and do not appear here. Cut-off read from the data, not from the text of the source: active = normalized growth mostly below about 0.91 (no sharp cut-off); inconclusive = no clear call, values can overlap the other calls; inactive = mostly above about 0.92. The list shows a part of the results.

Assay: chemical genetic growth profiling, strain panel (AID 1159580);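 note: tested at 20 µM; growth read once vehicle control cultures reached saturation at 30 °C; 1 = growth at the plate median or of vehicle wells; lower values mean less growth of the strain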
Conditions: S. cerevisiae deletion strains, growth OD

Measured: normalized growth

NC/C=C/C(=O)O
inactive: locus YAL013W, strain DEP1, hits give low values 1.02 | locus YAL021C, strain ccr4, hits give low values 0.968 | locus YAL026C, strain drs2, hits give low values 0.997 | locus YAL030W, strain snc1, hits give low values 1 | locus YAL040C, strain CLN3, hits give low values 0.998 | locus YBL061C, strain skt5, hits give low values 1.01 | locus YBR009C, strain hhf1, hits give low values 1.01 | locus YBR021W, strain FUR4, hits give low values 1.01 | locus YBR023C, strain chs3, hits give low values 1 | locus YBR171W, strain sec66, hits give low values 0.985 | locus YBR229C, strain ROT2, hits give low values 1.01 | locus YBR231C, strain swc5, hits give low values 1.02 | locus YBR279W, strain paf1, hits give low values 1.01 | locus YCL011C, strain gbp2, hits give low values 0.983 | locus YCL016C, strain dcc1, hits give low values 1.01 | locus YCL029C, strain bik1, hits give low values 1.02 | locus YCL061C, strain MRC1 (second series), hits give low values 1 | locus YCL061C, strain MRC1, hits give low values 0.987 | locus YCL069W, strain vba3, hits give low values 0.992 | locus YCR088W, strain abp1, hits give low values 0.986 | locus YDL005C, strain med2, hits give low values 1.01 | locus YDL035C, strain GPR1, hits give low values 1.04 | locus YDL040C, strain nat1, hits give low values 1 | locus YDL074C, strain BRE1, hits give low values 0.986 | locus YDL101C, strain DUN1, hits give low values 1 | locus YDL134C, strain PPH21, hits give low values 1.01 | locus YDL185W, strain tfp1, hits give low values 1.02 | locus YDL192W, strain arf1, hits give low values 1.01 | locus YDR001C, strain nth1, hits give low values 0.987 | locus YDR069C, strain doa4, hits give low values 1.03 | locus YDR101C, strain arx1, hits give low values 1.02 | locus YDR137W, strain rgp1, hits give low values 1.01 | locus YDR150W, strain NUM1, hits give low values 1.01 | locus YDR159W, strain sac3, hits give low values 1.02 | locus YDR162C, strain NBP2, hits give low values 0.986 | locus YDR195W, strain ref2 1.01 | locus YDR297W, strain sur2, hits give low values 1.01 | locus YDR318W, strain mcm21, hits give low values 1.05 | locus YDR334W, strain swr1, hits give low values 1 | locus YDR335W, strain msn5, hits give low values 1.01 | locus YDR363W, strain ESC2, hits give low values 0.999 | locus YDR388W, hits give low values 1.01 | locus YDR392W, strain spt3, hits give low values 0.965 | locus YDR502C, strain sam2, hits give low values 0.999 | locus YEL003W, strain gim4, hits give low values 0.99 | locus YEL037C, strain rad23, hits give low values 0.982 | locus YEL061C, strain CIN8 (second series), hits give low values 0.99 | locus YEL061C, strain CIN8, hits give low values 1.01 | locus YER002W, strain NOP16, hits give low values 0.975 | locus YER015W, strain faa2, hits give low values 1.01 | locus YER016W, strain bim1, hits give low values 1.02 | locus YER110C, hits give low values 1.02 | locus YER111C, strain swi4, hits give low values 0.98 | locus YER155C, strain BEM2 (second series), hits give low values 1.01 | locus YER155C, strain BEM2, hits give low values 0.999 | locus YER167W, strain BCK2, hits give low values 1.05 | locus YFR010W, strain ubp6, hits give low values 1.01 | locus YGL078C, strain dbp3, hits give low values 0.994 | locus YGL086W, strain mad1, hits give low values 1.04 | locus YGL167C, strain pmr1, hits give low values 1.01 | locus YGL173C, strain kem1, hits give low values 1.01 | locus YGL227W, strain vid30, hits give low values 0.988 | locus YGL240W, strain doc1, hits give low values 1.02 | locus YGL248W, strain PDE1, hits give low values 1.01 | locus YGL253W, strain hxk2, hits give low values 1 | locus YGR078C, strain PAC10, hits give low values 1.01 | locus YGR135W, strain pre9, hits give low values 0.996 | locus YGR229C, strain SMI1, hits give low values 1.01 | locus YGR252W, strain gcn5, hits give low values 1.03 | locus YHR013C, strain ard1, hits give low values 0.999 | locus YHR027C, strain rpn1, hits give low values 1.01 | locus YHR030C, strain SLT2, hits give low values 1.01 | locus YHR079C, strain IRE1 (second series), hits give low values 1.01 | locus YHR094C, strain hxt1, hits give low values 1.01 | locus YHR129C, strain ARP1, hits give low values 1.02 | locus YHR142W, strain chs7, hits give low values 0.975 | locus YHR200W, strain rpn10, hits give low values 1.02 | locus YIL066C, strain RNR3, hits give low values 1.02 | locus YIL073C, strain SPO22, hits give low values 1.13 | locus YIL125W, strain kgd1, hits give low values 1.01 | locus YIR030C, strain dcg1, hits give low values 1.02 | locus YJL092W, strain hpr5, hits give low values 0.984 | locus YJL095W, strain BCK1 (second series), hits give low values 1.01 | locus YJL095W, strain BCK1, hits give low values 1.03 | locus YJL115W, strain asf1, hits give low values 0.994 | locus YJL129C, strain trk1, hits give low values 0.994 | locus YJL134W, strain LCB3, hits give low values 1.01 | locus YJL154C, strain vps35, hits give low values 0.987 | locus YJL164C, strain tpk1, hits give low values 0.989 | locus YJL166W, strain qcr8, hits give low values 1.02 | locus YJL168C, strain set2, hits give low values 1 | locus YJL187C, strain SWE1 (second series), hits give low values 1.01 | locus YJL187C, strain SWE1, hits give low values 1.02
